Screening results from PubChem BioAssay.
Sampled rows, rich in hits. Any-hit rate of the full collection: about 9.2%.
HPGD block = blocks human HPGD enzyme activity | P15428 | Potency, µM, for inactives: top-dose activity change, negative = inhibition, most hits filed as inhibitors | purified HPGD, NADH fluorescence kinetic, PGE2 substrate | 150,000 tested, 4.3% active; also: % is scaled to controls: 0 for no effect and ±100 for the full control effect
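20 nM HPGD preincubated 15 min at room temperature with compound in 50 mM Tris-HCl pH 8, 0.01% Tween 20. Started with 1 mM NAD+ and 30 uM prostaglandin E2; NADH fluorescence (360/450 nm) read 5 times over 30-s intervals, last minus first.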
LMNA splice mod = changes lamin A minigene splicing in HeLa cells | HeLa LMNA splicing GFP/RFP minigene ratio, 48 h | Potency, µM (series often up to 46.1 µM), without a hit: at the highest dose ratio change, negative = inhibition, hits mostly inhibitors | 200,000 tested, 0.01% active; active = well fitted inhibition curve with a large enough effect in the signal ratio, with a control signal flat, not every such curve was filed as active; inconclusive = small, poorly fitted or top-dose-only effect, or effect the other way, or a change in a side signal; the % refers to the signal ratio; also: % is scaled to controls: 0 for no effect and ±100 for the full control effect
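S3 HeLa stable clones carrying a lamin A-EGFP splicing minigene plus DsRed2 were seeded at 600 cells/well in Opti-MEM with 2% FBS, pin-dosed and incubated 48 h at 37°C. Acumen cytometry (488 nm) gave the GFP/RFP total-intensity ratio.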
HTT cytoprotect = cytoprotection in Huntington HTT-Q103 PC12 cell model; Potency, µM (titrated, usually from 56.4 µM), for inactives: cytoprotection (ATP increase), hits mostly activators; AID 1471; 230,000 tested, 0.14% active; PC12 HTT-Q103 induced, cytoprotection, ATP luminescence, 40 h; active = well fitted curve in the direction sought with a large enough effect; inconclusive = small, poorly fitted or top-dose-only effect, or another doubt; inactive = no such curve, though single readings can be large; an effect the other way counts as inactive or inconclusive; also: % of control where 0% means no effect; nearly all actives have a fitted effect of over 45% in size
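Huntington model: PC12 line, ecdysone-inducible HTTQ103 exon1–GFP, tebufenozide 100 nM. Test articles in a dose series. Endpoint luminescence from cellular ATP.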
HttQ103 aggreg = reduces HttQ103-GFP aggregates in PC12 cells. PC12 HttQ103-GFP aggregates, Acumen cytometry, 40 h. Potency, µM (titrated, usually from 46.1 µM), for the others: top-dose activity change, negative = inhibition, usual class: inhibitors. 220,000 tested, 1.1% active; active = well fitted curve in the direction sought with a large enough effect; inconclusive = small, poorly fitted or top-dose-only effect, or another doubt; inactive = no such curve, though single readings can be large; an effect the other way counts as inactive or inconclusive; also: % is scaled to controls: 0 for no effect and ±100 for the full control effect; nearly all actives have a fitted effect of over 60% in size
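Ecdysone-promoter PC12 model expressing HTT exon 1 Q103 fused to GFP, induced by tebufenozide at 100 nM final. Compounds titrated; aggregates sized 1–25 µm scored on a 488 nm laser cytometer.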
ALDH1A1 inh = inhibitors of human aldehyde dehydrogenase 1A1; P00352; 220,000 tested, 7.3% active; AID 1030; Potency, µM (doses to about 75.3 µM), for inactives: at the highest dose activity, negative = inhibition, usual class: inhibitors; Purified ALDH1A1, NADH fluorescence, propionaldehyde substrate;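 also: plate controls were no enzyme wells and a reference inhibitor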
JMJD2E inh = inhibitors of human JMJD2E histone demethylase | 230,000 tested, 1.6% active | AID 2147 | JMJD2E catalytic domain, FDH-coupled NADH fluorescence (FDH is formaldehyde dehydrogenase) | Potency, µM (highest dose often 57.1 µM), inactives show at the top dose activity change, negative = inhibition, hits mostly inhibitors;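 also: 0% = wells with enzyme and -100% = buffer wells without enzyme; nearly all actives have a fitted effect of over 50% in size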
Target sequence (B2RXH2 1-337 limits assumed): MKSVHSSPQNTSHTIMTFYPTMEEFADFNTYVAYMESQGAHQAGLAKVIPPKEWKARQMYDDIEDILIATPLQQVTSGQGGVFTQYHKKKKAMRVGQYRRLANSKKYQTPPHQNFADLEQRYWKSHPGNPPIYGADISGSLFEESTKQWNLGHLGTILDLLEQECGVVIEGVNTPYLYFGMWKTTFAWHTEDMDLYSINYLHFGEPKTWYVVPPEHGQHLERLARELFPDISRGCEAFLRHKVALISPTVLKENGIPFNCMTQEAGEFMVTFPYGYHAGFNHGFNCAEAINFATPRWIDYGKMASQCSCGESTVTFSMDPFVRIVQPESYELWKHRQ
* hit, by the source's call; ? = inconclusive; . = no result given; [ ] = remark or other dose. Unless noted, calls follow the shape of the dose curve; as a rule, active = well fitted inhibition curve with a large enough effect (not every such curve was filed as active); inconclusive = small, poorly fitted or top-dose-only effect, or another doubt; inactive = no such curve, though single readings can be large or run the other way. Potency is read from the fitted curve at half-maximal effect.

SMILES | HPGD block | LMNA splice mod | HTT cytoprotect | HttQ103 aggreg | ALDH1A1 inh | JMJD2E inh
CC(C)c1ccc2c(c1)CCC1C(C)(C(N)=O)CCCC21C (stereo not drawn) | -18% | ? | . | . | 0% | 2%
CCN(CC)S(=O)(=O)c1ccc2c(c1)nc(CCC(=O)OCC(=O)Nc1cc(OC)cc(OC)c1)n2C | -7% | 3% | 35%[10 µM] | 4% | ? | 1%
CCCNC(=O)c1cc(-c2ccc(O)cc2)on1 | . | . | -45% | . | . | .
CN1CCN(C(=O)c2ccc3c(c2)OCCO3)CC1 | 16µM* | -3% | -2%[10 µM] | 3% | 3% | -6%
COc1ccc(NC(=O)/C(=C\c2ccc(OS(=O)(=O)c3ccc(C)cc3)cc2)NC(=O)c2ccccc2)cc1 | -15% | 0% | -20% | 0% | 1µM* | 1%
Cc1cccc2cc(-c3nc4c(C)cccn4c3NCc3ccco3)c(=O)[nH]c12 | 2% | -1% | 20%[10 µM] | -10% | 20µM* | 0%
Cc1oc2ncnc(N3CCCCC3)c2c1C(=O)N1CCN(c2cccc(C(F)(F)F)c2)CC1 | . | -13%[46 µM] | . | . | . | .
O=C(CCCOc1ccc(Cl)cc1Cl)NCc1ccncc1 | . | -4%[46 µM] | ? | 14%[9.22 µM] | 20µM* | -4%
CCCN1C(=O)/C(=C/c2nc3ccccc3c(=O)[nH]2)c2cc(C)ccc21 | . | . | -9%[10 µM] | -6%[9.22 µM] | 1% | 10%
Cn1c(SCC(=O)c2ccccc2)nnc1-c1cccnc1 | -11% | 9% | -24% | 2% | ? | 7%
O=C(CSc1nc2c([nH]c3ccccc32)c(=O)n1-c1ccccc1F)Nc1ccccc1C(F)(F)F | . | 0%[46 µM] | . | . | . | .
COCc1[nH]c(=S)c(C#N)cc1C(=O)OC | . | . | 13%[10 µM] | -2%[9.22 µM] | . | 25µM*
COc1ccc(Nc2cc(=O)n(C3CCCCC3)c(=O)[nH]2)c(OC)c1 | -3% | 8% | 4% | -10% | 7.1µM* | 7%
O=C(CCCn1c(=O)c2cccn2c2ccc(F)cc21)NCCc1ccccc1 | . | -6%[46 µM] | . | . | . | .
CC1CCC(N2CC(=O)N(C3CCCCC3)C(c3ccc(F)cc3)C2=O)CC1 (stereo not drawn) | . | -14%[46 µM] | . | . | . | .
O=c1c2ccccc2c(C=NCCCN2CCOCC2)c(O)n1Cc1ccccc1 | -27% | ? | -19%[10 µM] | 1% | 14µM* | -20%
CC(C)CC(=O)Nc1ccc2nc(SCC(=O)N3CCCC3)sc2c1 | . | 9%[46 µM] | . | . | . | .
CC(=O)Nc1ccc(NC(=O)CSc2ccc(C)cc2)cc1 | -9% | -1% | 9% | -1% | 2% | 7%
Cn1c(N2CCN(C(=O)NCc3ccccc3)CC2)nc2ccccc21 | -8% | 12% | -4%[10 µM] | 2% | 4µM* | 3%
COCCNS(=O)(=O)c1ccc(-c2ccc(S(=O)(=O)NCCOC)cc2)cc1 | 11µM* | ? | 7%[0.074 µM] | 3% | ? | ?
Cc1ccc(S(=O)(=O)N2CCN(S(=O)(=O)N3CCCCCC3)CC2)cc1 | . | -8%[46 µM] | 28%[10 µM] | 15%[9.22 µM] | 13% | 4%
CN(C)C1=C(Cl)C(=O)N(c2ccc(Cl)c(Cl)c2)C1=O | . | . | 6%[10 µM] | -19%[9.22 µM] | . | 4%
O=c1c(-c2ccco2)[n+]([O-])c2ccccc2n1OCc1ccccc1[N+](=O)[O-] | . | . | -25% | 3% | 14µM* | ?
CC(C)CC(=O)N1CCN(c2ccc([N+](=O)[O-])cc2Cl)CC1 | -11% | ? | 29%[10 µM] | 10% | 32µM* | 8%
CCOc1ccc(C(=O)NN2C(=O)C3C4C=CC(O4)C3C2=O)cc1 (stereo not drawn) | 8% | 7% | 0% | 10% | 13µM* | 5%
Cc1ccc(NC(=O)CSc2nc(NS(=O)(=O)c3ccc(C)cc3)cc(=O)[nH]2)cc1 | -2% | ? | 12% | -10% | 4% | -26%
